# Assay results taken from the supplement of paper PMC11634586.
# Structures can show the parent of a compound that is named as a salt. Values without a mark were called inactive.
# Test system: NCI-H1688
# Assay: inhibition of cell viability relative to untreated control (fraction); higher = stronger growth inhibition, active = 0.5 or more
# Conditions: 30 µM; 24 h
# Method in brief: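 Viability of NCI-H1688 small cell lung cancer cells was assessed with Cell Counting Kit-8 by absorbance at 450 nm, in triplicate, after a 24 h exposure to a natural compound library (TargetMol) at 30 µM at 37°C and 5% CO2. The cells had been seeded at 3 × 10^3 cells/well in 96-well plates 24 h before treatment. Inhibition of cell viability is reported as a fraction, derived from viability normalised against untreated cells.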
row,SMILES,inhibition of cell viability
1,C[n+]1cccc(C(=O)[O-])c1 [Trigonelline],-0.0163
2,Oc1cc(O)c2c(c1)O[C@H](c1ccc(O)c(O)c1)[C@@H](O)C2 [Cianidanol],0.298
3,NC[C@H]1O[C@H](O[C@H]2[C@H](O)[C@@H](O[C@H]3O[C@H](CO)[C@@H](O)[C@H](N)[C@H]3O)[C@H](N)C[C@@H]2N)[C@H](N)C[C@@H]1O [Tobramycin],-0.0866
4,C[C@H](CC[C@@H](O[C@@H]1O[C@H](CO[C@@H]2O[C@H](CO)[C@@H](O)[C@H](O)[C@H]2O)[C@@H](O)[C@H](O)[C@H]1O[C@@H]1O[C@H](CO)[C@@H](O)[C@H](O)[C@H]1O)C(C)(C)O)[C@H]1CC[C@@]2(C)[C@@H]3CC=C4[C@@H](CC[C@H](O[C@@H]5O[C@H](CO[C@@H]6O[C@H](CO)[C@@H](O)[C@H](O)[C@H]6O)[C@@H](O)[C@H](O)[C@H]5O)C4(C)C)[C@]3(C)[C@H](O)C[C@]12C [Mogroside V],0.121
5,Cc1cc2nc3c(=O)[nH]c(=O)nc-3n(C[C@H](O)[C@H](O)[C@H](O)COP(=O)(O)O)c2cc1C [Flavin mononucleotide],0.0137
6,COc1cc(CO)ccc1O [Vanillyl Alcohol],-0.235
7,CC[C@H](C)C(=O)O[C@H]1C[C@@H](C)C=C2C=C[C@H](C)[C@H](CC[C@@H]3C[C@@H](O)CC(=O)O3)[C@H]21 [Lovastatin],0.836 (active)
8,OC[C@H]1O[C@@H](Oc2cc(O)cc(/C=C/c3ccc(O)cc3)c2)[C@H](O)[C@@H](O)[C@@H]1O [Piceid],0.175
9,Cc1ncc(C[n+]2csc(CCO)c2C)c(N)n1 [Thiamine hydrochloride],-0.123
10,CC[C@@H]1C(=O)OC[C@@H]1Cc1cncn1C [Pilocarpine nitrate],-0.128
11,C=C1C(=O)O[C@@H]2/C=C(\C)CC/C=C(\C)CC[C@@H]12 [Costunolide],0.333
12,Cn1cnc2c1c(=O)[nH]c(=O)n2C [Theobromine],0.0986
13,N[C@H]1C(O)O[C@H](CO)[C@@H](O)[C@@H]1O (some centres not stated) [Glucosamine],-0.173
14,CC1(C)[C@@H](O[C@H]2O[C@H](C(=O)O)[C@@H](O)[C@H](O)[C@H]2O[C@@H]2O[C@H](C(=O)O)[C@@H](O)[C@H](O)[C@H]2O)CC[C@]2(C)[C@H]3C(=O)C=C4[C@@H]5C[C@@](C)(C(=O)O)CC[C@]5(C)CC[C@@]4(C)[C@]3(C)CC[C@@H]12 [Glycyrrhizin (Glycyrrhizic Acid)],-0.0055
15,N[C@@H](Cc1cc(I)c(Oc2ccc(O)c(I)c2)c(I)c1)C(=O)O [Lyothyronine],0.0198
16,O=C1O[C@H]([C@@H](O)CO)C(O)=C1O [L(+)-Ascorbic acid],0.195
17,CCCCCCCCCCCCCCCC(=O)O [Palmitic acid],0.0796
18,O=c1[nH]cnc2c1ncn2[C@@H]1O[C@H](CO)[C@@H](O)[C@H]1O [Inosine],0.0115
19,CC1C(=O)OC2C(O)C34C5CC(C(C)(C)C)C36C(OC(=O)C6O)OC4(C(=O)O5)C12O (configuration not stated) [Ginkgolide B],-0.0261

row,SMILES,inhibition of cell viability
1,C[C@@H]1O[C@@H](Oc2c(-c3cc(O)c(O)c(O)c3)oc3cc(O)cc(O)c3c2=O)[C@H](O)[C@H](O)[C@H]1O [Myricetrin],-0.141
2,CC(=O)O[C@]1(C(C)=O)CC[C@H]2[C@@H]3C[C@H](C)C4=CC(=O)CC[C@]4(C)[C@H]3CC[C@@]21C [Farlutin],0.01
3,"COc1cc(O)cc(OC)c1OC [3,4,5-Trimethoxyphenol]",0.0652
4,CC(=O)O[C@H]1C(=O)[C@@]2(C)[C@H]([C@H](OC(=O)c3ccccc3)[C@]3(O)C[C@H](OC(=O)[C@H](O)[C@@H](NC(=O)c4ccccc4)c4ccccc4)C(C)=C1C3(C)C)[C@]1(OC(C)=O)CO[C@@H]1C[C@@H]2O [Paclitaxel],0.555 (active)
5,CC1(C)CCC[C@](C)([C@H]2CC[C@]3(C)[C@@H]2[C@H](O)C[C@@H]2[C@@]4(C)CC[C@H](O)C(C)(C)[C@@H]4[C@H](O)C[C@]23C)O1 [Panaxtriol],-0.0145
6,C=C1CC[C@@H]2[C@](C)(CO)[C@H](O)CC[C@@]2(C)[C@@H]1C/C=C1/C(=O)OC[C@H]1O [Andrographolide],0.853 (active)
7,O=C(O)CCCCCCCC(=O)O [Azelaic acid],0.133
8,C=CC1=C(C)/C(=C/c2[nH]c(Cc3[nH]c(/C=C4\NC(=O)C(C)=C4C=C)c(C)c3CCC(=O)O)c(CCC(=O)O)c2C)NC1=O [Bilirubin],0.0432
9,OC[C@@H](O)[C@H](O)[C@H](O)[C@@H](O)CO [Dulcitol],-0.284
10,CCCCCCCCCCCCCCCCCCOCC(O)CO (configuration not stated) [Batyl alcohol],-0.0252
11,Cc1ncc(CO)c(CO)c1O [Pyridoxine],0.0231
12,O[C@H]1[C@H]2c3cc4c(cc3CN3CCC(=C[C@@H]1O)[C@H]23)OCO4 [Lycorine chloride],0.931 (active)
13,O=c1[nH]cnc2nc[nH]c12 [6-Hydroxypurine],-0.00202
14,O=C(O)C1=CO[C@@H](O[C@@H]2O[C@H](CO)[C@@H](O)[C@H](O)[C@H]2O)[C@@H]2C(CO)=CC[C@H]12 [Geniposidic Acid],-0.0628
15,C[C@H](CCC(=O)O)[C@H]1CC[C@H]2[C@@H]3C(=O)C[C@@H]4CC(=O)CC[C@]4(C)[C@H]3CC(=O)[C@]12C [Dehydrocholic acid],-0.142
16,COc1ccc(/C=C\c2cc(OC)c(OC)c(OC)c2)cc1O [Combretastatin A4],0.823 (active)
17,COc1cc2c(cc1OC)-c1cc3ccc(OC)c(OC)c3c[n+]1CC2 [Palmatine chloride],0.0401
18,O=C(O)[C@]1(O)C[C@@H](O)[C@@H](O)[C@H](O)C1 [Quinic acid],0.126
